Results taken from PubChem BioAssay (NCATS).
Several values for one entry are separate records, joined by “and”; a condition that tells them apart may be missing. Identical values can stand only once. Results filed as inconclusive are left out. Activity calls are given as the source filed them. Unless noted, calls follow the shape of the dose curve; as a rule, active = well fitted curve in the direction sought with a large enough effect; inconclusive = small, poorly fitted or top-dose-only effect, or another doubt; inactive = no such curve, though single readings can be large; an effect the other way counts as inactive or inconclusive.

Assays:
[1] = target: Cytochrome P450 3A4 (Homo sapiens) (UniProt P08684); experiment: qHTS Assay for Inhibitors and Substrates of Cytochrome P450 3A4 (AID 884); also: series mostly up to about 57 µM; % is scaled to controls: 0 for no effect and ±100 for the full control effect; nearly all actives have a fitted effect of over 50% in size
Sequence of Cytochrome P450 3A4 (Homo sapiens) (P08684 whole entry, looked up): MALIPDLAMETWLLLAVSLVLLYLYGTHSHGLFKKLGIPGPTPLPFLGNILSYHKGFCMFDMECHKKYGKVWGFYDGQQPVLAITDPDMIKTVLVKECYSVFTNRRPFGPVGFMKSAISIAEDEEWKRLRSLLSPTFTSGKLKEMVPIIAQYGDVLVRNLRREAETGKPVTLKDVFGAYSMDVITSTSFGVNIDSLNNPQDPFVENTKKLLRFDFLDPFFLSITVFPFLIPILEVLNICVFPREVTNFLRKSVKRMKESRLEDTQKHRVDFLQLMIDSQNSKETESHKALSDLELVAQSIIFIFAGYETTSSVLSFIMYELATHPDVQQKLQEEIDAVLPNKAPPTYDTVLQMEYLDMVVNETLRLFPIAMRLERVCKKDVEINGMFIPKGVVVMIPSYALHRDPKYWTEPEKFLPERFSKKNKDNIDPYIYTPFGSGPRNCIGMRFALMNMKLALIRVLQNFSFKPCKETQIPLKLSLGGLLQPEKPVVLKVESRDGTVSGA
Summary of the method: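 Luminescent readout of luciferin produced by CYP3A4 (20 nM) dealkylation of Luciferin-PPXE, 25 uM (its KM). NADPH-driven reaction ran 60 min at RT after 10 min compound preincubation; data scaled to 57 uM ketoconazole as 100% inhibition.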

[2] = Cell Viability - LYMP2-001 (AID 921);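 also: series mostly up to about 92 µM; 0% = DMSO only and full inhibition = tetraoctylammonium bromide control wells; nearly all actives have a fitted effect of over 70% in size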
Summary of the method: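 Steps: seed 2500 lymphoblastoid cells/well; 5 hr, 37 C; add compound; 24 hr, 37 C; CellTiter-Glo reagent, 30 min room temperature; read luminescence. Concentration-response modeled by Hill equation for AC50.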

[3] = MultiTox-Fluor Cytotoxicity Assay - LYMP1-001 - Live Cells (AID 947);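 also: 0% = DMSO only and full inhibition = tetraoctylammonium bromide control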
[4] = Cell Viability - LYMP2-010 (AID 981);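 also: cells exposed to compound for 24 hours at 37 °C; % is scaled to controls: 0 for no effect and ±100 for the full control effect; nearly all actives have a fitted effect of over 55% in size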
Summary of the method: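 qHTS cytotoxicity, 1536-well: 2500 cells/well, 5 hr settle, 24 hr compound at 37 C, CellTiter-Glo 30 min RT, luminescence read. Decrease in ATP = toxicity; AC50 via standard Hill equation. Positive control tetraoctylammonium bromide.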

[5] = Cell Viability - LYMP2-012 (AID 982);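 also: cellular ATP by luciferase luminescence where a drop means cytotoxicity; cells exposed to compound for one day before reading; 0% = DMSO only and full loss = 92 µM tetraoctylammonium bromide; nearly all actives have a fitted effect of over 55% in size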
[6] = Cell Viability - LYMP2-016 (AID 984);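 also: cells exposed to compound for 24 hours at 37 °C; % is scaled to controls: 0 for no effect and ±100 for the full control effect; nearly all actives have a fitted effect of over 55% in size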
Summary of the method: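 Cells were seeded at 2500 per well and rested 5 hr before a 24 hr compound exposure at 37 C. Viability was then gauged as cellular ATP by luciferase luminescence, with AC50 values fitted to the Hill equation.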

[7] = Cell Viability - LYMP2-024 (AID 988);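 also: plate controls were DMSO only for no effect and 92 µM tetraoctylammonium bromide for full effect; nearly all actives have a fitted effect of over 60% in size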
Summary of the method: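 ATP-based luminescence (CellTiter-Glo, 30 min RT) after 24 h compound exposure at 37 C of 2500 lymphoblastoid cells/well; decrease in ATP taken as cytotoxicity. qHTS concentration-response fitted to standard Hill equation for AC50.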

[8] = target: Estrogen receptor (Homo sapiens) (UniProt P03372); experiment: qHTS assay for small molecule antagonists of estrogen receptor alpha signaling (AID 588513; active = well fitted curve in the direction sought with a large enough effect in the signal ratio, with a control signal flat, not every such curve was filed as active; the % refers to the signal ratio; also: % is scaled to controls: 0 for no effect and ±100 for the full control effect)
Sequence of Estrogen receptor (Homo sapiens) (P03372 whole entry, looked up): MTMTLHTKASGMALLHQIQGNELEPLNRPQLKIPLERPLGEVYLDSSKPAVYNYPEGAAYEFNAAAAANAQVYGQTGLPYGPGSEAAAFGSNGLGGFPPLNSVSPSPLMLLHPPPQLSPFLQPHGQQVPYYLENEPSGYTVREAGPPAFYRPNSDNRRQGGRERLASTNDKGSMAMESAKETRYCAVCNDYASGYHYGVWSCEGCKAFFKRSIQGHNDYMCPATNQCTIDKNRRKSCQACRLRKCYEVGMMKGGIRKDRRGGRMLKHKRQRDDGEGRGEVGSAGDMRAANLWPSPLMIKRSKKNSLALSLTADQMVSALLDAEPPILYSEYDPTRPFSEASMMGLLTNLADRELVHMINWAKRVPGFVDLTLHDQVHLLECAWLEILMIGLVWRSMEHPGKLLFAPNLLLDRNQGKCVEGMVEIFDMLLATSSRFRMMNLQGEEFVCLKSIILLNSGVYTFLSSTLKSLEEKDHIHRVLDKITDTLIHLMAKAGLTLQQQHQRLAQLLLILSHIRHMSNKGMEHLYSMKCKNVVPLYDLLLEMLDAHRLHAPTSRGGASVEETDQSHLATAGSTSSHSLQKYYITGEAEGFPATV
Summary of the method: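 Fluorescence from CCF4 substrate after 2 h at room temperature gave reporter activity; cells had been exposed to compound and 0.5nM 17-beta-estradiol for 18 h at 37 C. Hill-equation fitting yielded IC50 and maximal response.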

[9] = target: Estrogen receptor (Homo sapiens) (UniProt P03372); experiment: qHTS assay for small molecule agonists of estrogen receptor alpha signaling (AID 588514; calls by dose curve;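 also: 0% = vehicle only and 100% = reference agonist; nearly all actives have a fitted effect of over 70% in size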)
Summary of the method: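 Read-out: CCF4 fluorescence from a beta-lactamase reporter in ER-alpha-UAS-bla HEK 293 cells after 18 hrs of compound exposure at 37 C. Normalized to 20 nM 17-beta-estradiol (100%) and DMSO (0%).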

[10] = target: Glucocorticoid receptor (Homo sapiens) (UniProt P04150); experiment: qHTS assay for small molecule agonists of glucocorticoid receptor signaling (AID 588532; active = well fitted curve in the direction sought with a large enough effect in the signal ratio, with a control signal flat; the % refers to the signal ratio;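 also: 100% = dexamethasone at 0.1 µM and 0% = DMSO only wells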); conditions: HeLa MMTV-bla, beta-lactamase ratio, agonist, 18 h; hits give high values; percent of dexamethasone control, DMSO zero
Sequence of Glucocorticoid receptor (Homo sapiens) (P04150 whole entry, looked up): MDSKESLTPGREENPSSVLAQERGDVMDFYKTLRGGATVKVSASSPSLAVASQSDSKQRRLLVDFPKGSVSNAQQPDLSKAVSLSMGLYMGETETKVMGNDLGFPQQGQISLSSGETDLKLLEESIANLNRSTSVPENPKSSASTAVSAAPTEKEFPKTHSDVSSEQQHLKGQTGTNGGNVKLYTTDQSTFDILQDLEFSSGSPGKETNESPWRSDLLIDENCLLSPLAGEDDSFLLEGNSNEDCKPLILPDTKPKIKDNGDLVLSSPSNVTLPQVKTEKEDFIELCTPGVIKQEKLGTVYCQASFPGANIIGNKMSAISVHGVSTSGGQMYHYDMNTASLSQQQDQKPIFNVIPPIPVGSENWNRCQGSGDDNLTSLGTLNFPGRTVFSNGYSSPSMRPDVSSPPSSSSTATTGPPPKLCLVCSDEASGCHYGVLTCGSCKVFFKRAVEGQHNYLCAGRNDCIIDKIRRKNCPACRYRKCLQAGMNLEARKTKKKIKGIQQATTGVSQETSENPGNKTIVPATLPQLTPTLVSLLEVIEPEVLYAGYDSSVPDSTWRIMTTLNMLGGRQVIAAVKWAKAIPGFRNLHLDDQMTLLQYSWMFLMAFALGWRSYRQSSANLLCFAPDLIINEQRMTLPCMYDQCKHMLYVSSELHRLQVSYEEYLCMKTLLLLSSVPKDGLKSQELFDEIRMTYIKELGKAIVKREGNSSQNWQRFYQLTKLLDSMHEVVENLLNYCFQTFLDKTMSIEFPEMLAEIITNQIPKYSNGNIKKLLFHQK
Summary of the method: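 MMTV-bla HeLa beta-lactamase reporter cells in 1% charcoal/dextran FBS medium, compounds up to 92 uM for 18 h at 37 C, CCF4 readout; normalized to 0.1 uM dexamethasone (100%), EC50 and efficacy from Hill fits.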

[11] = target: Peroxisome proliferator-activated receptor gamma (Homo sapiens) (UniProt P37231); experiment: qHTS assay for small molecule agonists of peroxisome proliferator-activated receptor gamma signaling (AID 588536; active = well fitted curve in the direction sought with a large enough effect in the signal ratio, with a control signal flat, not every such curve was filed as active; the % refers to the signal ratio;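 also: 0% = DMSO basal wells and 100% = rosiglitazone at 2 µM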)
Sequence of Peroxisome proliferator-activated receptor gamma (Homo sapiens) (P37231 whole entry, looked up): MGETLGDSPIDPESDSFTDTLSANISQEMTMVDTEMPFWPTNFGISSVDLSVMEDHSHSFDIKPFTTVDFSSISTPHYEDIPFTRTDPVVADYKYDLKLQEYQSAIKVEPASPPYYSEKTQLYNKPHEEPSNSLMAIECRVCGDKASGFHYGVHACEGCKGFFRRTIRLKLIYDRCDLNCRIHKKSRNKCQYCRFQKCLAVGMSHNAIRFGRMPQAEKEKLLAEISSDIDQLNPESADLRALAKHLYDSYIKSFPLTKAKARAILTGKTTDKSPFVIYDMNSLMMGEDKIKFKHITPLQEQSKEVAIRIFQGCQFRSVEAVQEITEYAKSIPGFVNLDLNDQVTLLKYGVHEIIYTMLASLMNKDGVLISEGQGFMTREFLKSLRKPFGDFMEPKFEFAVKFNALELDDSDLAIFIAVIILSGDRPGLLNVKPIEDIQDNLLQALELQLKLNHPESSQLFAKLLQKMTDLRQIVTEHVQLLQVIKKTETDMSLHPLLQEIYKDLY
Summary of the method: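 Using GeneBLAzer HEK293 cells, response was quantified by CCF4 fluorescence and normalized between basal DMSO (0%) and rosiglitazone 2 uM (100%); curves yielded half-maximal stimulation concentration and efficacy.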

[12] = target: Retinoic acid receptor RXR-alpha (Homo sapiens) (UniProt P19793); experiment: qHTS assay for small molecule agonists of retinoid X receptor alpha signaling (AID 588544; calls by dose curve;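 also: 0% = DMSO basal wells and 100% = reference agonist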)
Sequence of Retinoic acid receptor RXR-alpha (Homo sapiens) (P19793 whole entry, looked up): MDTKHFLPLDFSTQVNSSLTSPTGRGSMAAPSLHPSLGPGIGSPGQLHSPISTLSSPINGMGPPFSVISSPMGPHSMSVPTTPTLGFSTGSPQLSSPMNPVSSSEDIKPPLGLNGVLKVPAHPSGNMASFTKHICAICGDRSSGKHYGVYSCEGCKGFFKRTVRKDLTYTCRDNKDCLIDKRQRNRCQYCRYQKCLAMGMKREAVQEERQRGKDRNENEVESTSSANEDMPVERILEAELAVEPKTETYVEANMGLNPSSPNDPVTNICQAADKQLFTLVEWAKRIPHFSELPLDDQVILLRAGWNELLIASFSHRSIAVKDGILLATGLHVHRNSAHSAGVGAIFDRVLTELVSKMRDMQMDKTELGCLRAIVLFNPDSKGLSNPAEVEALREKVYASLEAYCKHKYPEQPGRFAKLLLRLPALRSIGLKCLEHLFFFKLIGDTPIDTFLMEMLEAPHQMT

[13] = target: Thyroid hormone receptor beta (Homo sapiens) (UniProt P10828); experiment: qHTS assay for small molecule antagonists of thyroid hormone receptor beta signaling (AID 588547; active = well fitted inhibition curve with a large enough effect in the signal ratio, with a control signal flat, not every such curve was filed as active; the % refers to the signal ratio;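 also: cells stimulated with 0.4 nM T3 agonist during compound exposure; series mostly up to about 77 µM; % is scaled to controls: 0 for no effect and ±100 for the full control effect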); conditions: TR-UAS-bla HEK293, beta-lactamase ratio, antagonist mode, 18 h
Sequence of Thyroid hormone receptor beta (Homo sapiens) (P10828 whole entry, looked up): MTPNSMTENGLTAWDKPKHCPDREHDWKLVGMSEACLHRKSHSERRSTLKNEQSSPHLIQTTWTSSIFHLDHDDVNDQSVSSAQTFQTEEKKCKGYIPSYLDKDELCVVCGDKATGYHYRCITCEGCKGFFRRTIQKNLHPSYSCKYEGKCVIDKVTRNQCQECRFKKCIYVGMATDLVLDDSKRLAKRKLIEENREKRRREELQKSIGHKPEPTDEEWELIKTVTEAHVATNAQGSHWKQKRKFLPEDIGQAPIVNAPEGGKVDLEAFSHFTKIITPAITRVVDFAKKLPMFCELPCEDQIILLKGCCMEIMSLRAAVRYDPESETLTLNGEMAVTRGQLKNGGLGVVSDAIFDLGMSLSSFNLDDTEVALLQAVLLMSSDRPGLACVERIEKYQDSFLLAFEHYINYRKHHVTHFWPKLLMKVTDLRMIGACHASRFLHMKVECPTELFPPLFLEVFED
Summary of the method: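 TR-UAS-bla GripTite HEK293 cells in 2% charcoal/dextran FBS medium; compounds 0.59 nM to 92 uM with T3 at 0.4nM final, 18 h at 37 C. Beta-lactamase read by CCF4 fluorescence (460/530 nm); Hill fits gave IC50 and efficacy.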

[14] = qHTS assay for small molecule activators of the p53 signaling pathway (AID 651743; active = well fitted activation curve with a large enough effect in the signal ratio, not every such curve was filed as active; the % refers to the signal ratio; also: series mostly up to about 92 µM; % of control where 0% means no effect); conditions: HCT-116 p53RE-bla, beta-lactamase FRET ratio, 16 h; activation: hits give high values
Summary of the method: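 Reporter: beta-lactamase driven by p53 response elements, stably integrated in HCT-116 cells. Cells seeded at 4,000/well, 5 h preincubation, compound (DMSO) 16 h at 37 C; B/G FRET substrate 2 h RT; fluorescence intensity read.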

[15] = target: Tumor necrosis factor (Homo sapiens) (UniProt P01375); experiment: qHTS assay to identify small molecules that stimulate Tumor Necrosis Factor-alpha (TNF-alpha) secretion (AID 651757; active = well fitted curve in the direction sought with a large enough effect in the signal ratio; the % refers to the signal ratio; also: 0% is about no effect)
Sequence of Tumor necrosis factor (Homo sapiens) (P01375 whole entry, looked up): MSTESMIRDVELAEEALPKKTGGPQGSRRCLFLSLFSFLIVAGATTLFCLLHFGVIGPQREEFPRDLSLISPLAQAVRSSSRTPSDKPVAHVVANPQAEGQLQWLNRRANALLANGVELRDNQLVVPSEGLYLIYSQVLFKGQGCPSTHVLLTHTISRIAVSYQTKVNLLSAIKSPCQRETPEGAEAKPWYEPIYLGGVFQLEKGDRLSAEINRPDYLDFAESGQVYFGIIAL
Summary of the method: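 THP-1 cells, 3000/well; compound 17 hrs, 37 C; add cryptate/XL665 anti-TNF-alpha antibody pair; 3 hr RT; TR-FRET (HTRF) read of secreted TNF-alpha. Quantitative HTS format.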

[16] = target: Nuclear receptor ROR-gamma (Homo sapiens) (UniProt P51449); experiment: qHTS assay for small molecule antagonists of the retinoid-related orphan receptor gamma (ROR-gamma) signaling pathway (AID 651802);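 also: CHO cells with doxycycline-induced ROR-gamma expression; luciferase reporter luminescence driven by ROR response element; series mostly up to about 92 µM; % is scaled to controls: 0 for no effect and ±100 for the full control effect; nearly all actives have a fitted effect of over 60% in size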
Sequence of Nuclear receptor ROR-gamma (Homo sapiens) (P51449 whole entry, looked up): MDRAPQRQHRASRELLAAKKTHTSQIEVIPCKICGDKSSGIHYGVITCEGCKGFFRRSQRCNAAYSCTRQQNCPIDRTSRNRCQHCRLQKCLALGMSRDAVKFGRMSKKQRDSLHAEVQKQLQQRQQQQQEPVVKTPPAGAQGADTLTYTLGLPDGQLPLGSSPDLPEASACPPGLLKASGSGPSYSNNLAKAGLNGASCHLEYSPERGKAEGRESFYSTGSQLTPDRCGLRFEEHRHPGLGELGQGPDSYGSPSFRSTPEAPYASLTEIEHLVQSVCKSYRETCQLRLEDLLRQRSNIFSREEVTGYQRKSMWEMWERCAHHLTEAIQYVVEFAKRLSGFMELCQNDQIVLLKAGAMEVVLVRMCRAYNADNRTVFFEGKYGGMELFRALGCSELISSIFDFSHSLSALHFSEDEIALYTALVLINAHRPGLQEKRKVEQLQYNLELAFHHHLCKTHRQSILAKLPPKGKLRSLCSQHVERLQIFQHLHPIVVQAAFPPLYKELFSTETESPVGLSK
Summary of the method: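 Luciferase read-out: ONE-Glo luminescence after 30 min at room temperature, following 16hr doxycycline induction at 37C, 5% CO2 of CHO cells with TET-inducible ROR and RORE-LUC reporter; decreased luminescence = reduced reporter activity.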

[17] = qHTS assay for small molecule antagonists of the retinoid-related orphan receptor gamma (ROR-gamma) signaling pathway - cell viability counter screen (AID 720652; active = well fitted curve in the direction sought with a large enough effect in the repeat runs; an effect the other way counts as inactive or inconclusive;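 also: CHO reporter cells with doxycycline-induced ROR-gamma expression; series mostly up to about 92 µM; compound exposure lasted 16 hr before ATP read; % is scaled to controls: 0 for no effect and ±100 for the full control effect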)
Summary of the method: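 CHO RORE-LUC/TET-ROR line, 1,000 cells/well, 37 C 5% CO2 5 hr; cpd or DMSO + doxycycline induction, 16 hr. CellTiter-Glo, 30 min RT, luminescence = ATP content.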

[18] = target: Nuclear receptor subfamily 1 group I member 2 (Rattus norvegicus) (UniProt Q9R1A7); experiment: qHTS assay for small molecule activators of the rat pregnane X receptor (rPXR) signaling pathway (AID 651751; call rule not given here; also: 0% is about no effect); conditions: rPXR reporter cells, luciferase (One-Glo), 24 h
Sequence of Nuclear receptor subfamily 1 group I member 2 (Rattus norvegicus) (Q9R1A7 whole entry, looked up): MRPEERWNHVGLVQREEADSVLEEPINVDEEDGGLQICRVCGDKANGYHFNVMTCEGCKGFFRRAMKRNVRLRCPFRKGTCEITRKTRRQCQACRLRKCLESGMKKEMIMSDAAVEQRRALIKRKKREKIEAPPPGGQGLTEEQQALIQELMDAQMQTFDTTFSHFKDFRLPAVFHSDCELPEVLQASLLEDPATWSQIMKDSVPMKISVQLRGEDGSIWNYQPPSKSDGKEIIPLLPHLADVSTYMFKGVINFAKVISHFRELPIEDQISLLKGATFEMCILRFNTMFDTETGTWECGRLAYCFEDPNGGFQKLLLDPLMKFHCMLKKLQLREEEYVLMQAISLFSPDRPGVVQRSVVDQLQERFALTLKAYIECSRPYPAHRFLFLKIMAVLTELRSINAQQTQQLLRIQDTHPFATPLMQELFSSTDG

[19] = target: Glucocorticoid receptor (Homo sapiens) (UniProt P04150); experiment: qHTS assay for small molecule antagonists of glucocorticoid receptor signaling (AID 588533; active = well fitted inhibition curve with a large enough effect in the signal ratio, with a control signal flat, not every such curve was filed as active; the % refers to the signal ratio;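 also: cells stimulated with 2 nM dexamethasone as agonist; % is scaled to controls: 0 for no effect and ±100 for the full control effect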)
Summary of the method: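 Antagonist-mode qHTS: compound titrations added to GRE-bla HeLa cells, then dexamethasone 2 nM final; 18 h, 37 C. CCF4 FRET fluorescence normalized to dexamethasone and DMSO; IC50 from Hill fit.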

[20] = qHTS assay for environmental chemicals that activate the Aryl hydrocarbon Receptor (AhR) signaling pathway (AID 651777); conditions: 1A2-DRE human hepatoma cells, luciferase, 24 h; activation: hits give high values; also: % of control where 0% means no effect; nearly all actives have a fitted effect of over 15% in size
Summary of the method: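 Following a 24 hr incubation with test chemicals at 37 C and 5% CO2, 1A2-DRE human hepatoma cells received One-Glo reagent; after 30 min at room temperature, luciferase output reflected CYP1A2 induction via AhR.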

C=C(Cl)Cl
inactive: Potency [1] | Potency [2] | Potency [3] | Potency [4] | Potency [5] | Potency [6] | Potency [7] | Potency [8] | Potency [9] | activation [10] -1.7% | outcome [11] | Potency [12] | activity change % (negative = inhibition) [13] -6% | activation [14] -1.18% | outcome [15] | Potency [16] | Potency [17] | max response [18] -3.03%

CCSC(=O)Cl
inactive: Potency [1] | Potency [2] | Potency [3] | Potency [4] | Potency [5] | Potency [6] | Potency [7] | Potency [8] | Potency [9] | activation [10] 17.3% | Potency [19] | outcome [11] | Potency [12] | activity change % (negative = inhibition) [13] -1.08% | activation [14] -1.99% | outcome [15] | activation [20] 0.624% | Potency [16] | Potency [17] | max response [18] 4.31%

OCC(Br)CBr (stereo not given)
inactive: Potency [1] | Potency [2] | Potency [3] | Potency [4] | Potency [5] | Potency [6] | Potency [7] | Potency [8] | Potency [9] | activation [10] 4.78% | Potency [19] | outcome [11] | Potency [12] | activity change % (negative = inhibition) [13] 1.09% | activation [14] 1.53% | outcome [15] | activation [20] -1.14% | Potency [16] | Potency [17]

Cc1ccc2ccccc2c1
inactive: Potency [1] | Potency [2] | Potency [3] | Potency [4] | Potency [5] | Potency [6] | Potency [7] | Potency [8] | Potency [9] | outcome [11] | Potency [12] | activity change % (negative = inhibition) [13] 0.181% | activation [14] -0.481% | outcome [15] | activation [20] 1.58% | Potency [16] | Potency [17] | max response [18] 6.07%

Clc1nc(Cl)nc(Cl)n1
inactive: Potency [1] | Potency [2] | Potency [3] | Potency [4] | Potency [5] | Potency [6] | Potency [7] | Potency [8] | Potency [9] | activation [10] 2.08% and -5.01% | Potency [19] | outcome [11] | Potency [12] | activity change % (negative = inhibition) [13] -1.04% | activation [14] -4.73% and -1.27% | outcome [15] | activation [20] 1.36% and 0.55% | Potency [16] | Potency [17] | max response [18] -1.06% and -1.98%
